# TrxR1 substrate – rat thioredoxin reductase 1 substrate activity. purified TrxR1 substrate turnover, NADPH consumption readout. AID 588456. O89049. Potency, µM (titrated, usually from 114 µM), without a hit: at the top dose activity change, negative = substrate turnover. actives 0.01% (n = 390,000); further: on the % scale 0 is the no-effect control and ±100 the full control effect; nearly all actives have a fitted effect of over 50% in size
# Target sequence (O89049 whole entry, looked up): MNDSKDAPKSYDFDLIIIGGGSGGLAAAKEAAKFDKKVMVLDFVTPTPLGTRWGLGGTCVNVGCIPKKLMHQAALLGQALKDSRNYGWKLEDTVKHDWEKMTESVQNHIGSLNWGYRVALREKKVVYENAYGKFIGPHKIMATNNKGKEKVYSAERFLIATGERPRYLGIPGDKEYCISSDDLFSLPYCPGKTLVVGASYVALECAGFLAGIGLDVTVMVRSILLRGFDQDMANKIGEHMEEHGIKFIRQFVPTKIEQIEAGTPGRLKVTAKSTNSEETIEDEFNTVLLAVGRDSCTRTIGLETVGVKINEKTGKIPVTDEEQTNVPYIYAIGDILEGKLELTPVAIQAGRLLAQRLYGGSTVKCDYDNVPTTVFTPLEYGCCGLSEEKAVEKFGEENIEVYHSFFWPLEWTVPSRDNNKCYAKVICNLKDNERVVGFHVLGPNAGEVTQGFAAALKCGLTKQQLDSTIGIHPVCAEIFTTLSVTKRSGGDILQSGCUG
#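 Rat TrxR1, dispensed at 90 nM, was prereduced with 400 uM NADPH (final) for 5 min at ~22 deg C, then incubated with compound 15 min before 400 uM selenite. A first-read NADPH fluorescence drop versus no-compound background flagged substrates.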
# IDH1 R132H inh – inhibitors of human mutant IDH1 R132H. AID 602179. Potency, µM (top dose mostly 76.6 µM), inactives show top-dose activity change, negative = inhibition, most hits filed as inhibitors. IDH1-R132H enzyme, NADPH consumption, diaphorase/resazurin fluorescence. actives 0.093% (n = 390,000). O75874; further: on the % scale 0 is the no-effect control and ±100 the full control effect; nearly all actives have a fitted effect of over 65% in size
#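 IDH1-R132H (0.5 ug/mL) preincubated 30 min with compound, then NADPH (0.016 mM) and alpha-KG (2 mM) added; 80 min at RT, pH 7.5. Remaining NADPH coupled via diaphorase/resazurin to fluorescence (540/590 nm); concentration-response curves normalized to no-enzyme control.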
# Nrf2 inh – inhibitors of Nrf2 signaling; A549 ARE-Fluc reporter, luciferase luminescence, 18-24 h; Potency, µM (titrated, usually from 46 µM), for the others: top-dose activity change, negative = inhibition, most hits filed as inhibitors; actives 2.1% (n = 360,000); further: on the % scale 0 is the no-effect control and ±100 the full control effect; nearly all actives have a fitted effect of over 60% in size
#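 Concentration-response testing used A549 ARE_Fluc cells at 5000 cells/well. Following an 18-24 h compound incubation, viability was read by fluorescence (Ex 405/Em 525) and luciferase output by luminescence.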
# Mito fusion yeast – mitochondrial division inhibition or fusion activation; actives 0.23% (n = 320,000); Potency, µM (highest dose often 46.1 µM), without a hit: top-dose growth rescue (activation), most hits filed as activators; S. cerevisiae fusion-defective mutant growth rescue, CellTiterGlo 48 h; AID 485298; further: % of control where 0% means no effect; nearly all actives have a fitted effect of over 45% in size
#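 Yeast fusion mutant, YPEG (non-fermentable carbon), compound, 48 h at 37C non-permissive; CellTiterGlo added, 10 min RT, luminescence read. Rescued growth = division inhibition.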
# A549 tox – counter-screen for Nrf2 inhibitors: cytotoxicity in A549 cells | A549 ARE-Fluc cells, CellTiter-Fluor viability, 18-24 h | Potency, µM (series often up to 46 µM), inactives show at the highest dose activity change, negative = cytotoxicity, usual class: inhibitors | actives 0.16% (n = 390,000); further: on the % scale 0 is the no-effect control and ±100 the full control effect
#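 A549 ARE-Fluc cells in 5% FBS OPTI-MEM, 5000 cells/well, rested 2 h then exposed to compounds in concentration-response for 18-24 h at 37 °C. Viability by CellTiter-Fluor fluorescence (Ex 405/Em 525) after 30 min; luciferase luminescence (BugLite, 15 min, RT) read afterwards.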
# rTrxR1 inhibitor – blocks rat thioredoxin reductase 1 | O89049 | recombinant rTrxR1, NADPH fluorescence consumption, selenite substrate | Potency, µM (highest dose often 114 µM), for the others: at the highest dose activity change, negative = inhibition, usual class: inhibitors | actives 1% (n = 390,000) | AID 588453; further: on the % scale 0 is the no-effect control and ±100 the full control effect; nearly all actives have a fitted effect of over 65% in size
#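 Rat TrxR1 (90 nM in the dispensed reagent) was pre-reduced with 400 uM NADPH for 5 min at room temperature, then incubated with compound for 15 min. After 400 uM selenite was added, NADPH fluorescence (Ex 340/Em 450 nm) was followed for 8 min.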
# * marks the source's active call; other numbers are inactive results; ? = inconclusive; · = no result given; [ ] = dose if it differs, or a comment. Most compounds without a hit are left out; they make up all but 3.1% or so of the library. The call rests on the fitted dose curve; in most records, active means well fitted curve in the direction sought with a large enough effect; inconclusive means small, poorly fitted or top-dose-only effect, or another doubt; inactive means no such curve, though single readings can be large; an effect the other way counts as inactive or inconclusive. Potency means the concentration at half of the fitted maximal effect.
SMILES,TrxR1 substrate,IDH1 R132H inh,Nrf2 inh,Mito fusion yeast,A549 tox,rTrxR1 inhibitor
CCN(C(=O)Cn1cc(S(=O)(=O)Cc2ccccc2Cl)c2ccccc21)c1ccccc1,-5%,-2%,?,·,-18%,14%
CC1(O)CC(c2ccc(Cl)cc2)=NN1C(=O)c1ccc([N+](=O)[O-])cc1 (centres undefined),-7%[57.1 µM],9%,18µM*,8%,?,1%[57.1 µM]
CN(C)S(=O)(=O)N1CCC(n2cnc3cccnc32)CC1,3%[57.1 µM],1%,?,·,27%,9%[57.1 µM]
CCOC(=O)Cc1csc(NC(=S)NC(=O)c2ccccc2)n1,5%,0%,0%,3%,5%,3%
C=CCNc1nnc(-c2cccc3ccccc23)o1,·,·,7%,·,3%,·
O=C(Nc1ccc(Br)c(Cl)c1)C1CC1,0%,4%,15µM*,4%,-10%,8%
O=C(CCN1C(=O)/C(=C/c2cccs2)SC1=S)Nc1ccc(C(=O)O)cc1,-4%,-10%,1%,20%,-1%,1%
Nc1ccc(C#Cc2ccc3c(=O)c4ccccc4oc3c2)cc1,-5%,13%,10µM*,0%,-8%,-13%
COC(=O)CSC1=NS(=O)(=O)c2ccccc21,-2%,1%,?,-4%,-17%,2.2µM*
COC(=O)c1c(-c2cccs2)csc1NC(=O)CN1CCOCC1,-7%,3%,6.5µM*,13%,-4%,-5%
C#CCOCCOCCOCCNc1nc(N2CCN(C(=O)[C@H](CCCCN)n3cc([C@@H](N)CC(C)C)nn3)CC2)nc(N2CCN(C(=O)[C@H](Cc3cc4ccccc4[nH]3)n3cc([C@@H](N)Cc4ccc(O)cc4)nn3)CC2)n1,8%,2%,-2%,-3%,-11%,45µM*
COc1cccc(NC(=O)CN2CCN(C(=O)c3ccco3)CC2)c1,9%,9%,-9%,2%,2%,71µM*
CC(C)C[C@@H](CN=[N+]=[N-])N1CCN(CCc2ccccc2)CCC1=O,2%,·,·,·,·,1%
COC(=O)c1c(C)oc(C)c1S(=O)(=O)N(C)C1CCCCC1,1%,0%,23%,1%,1%,16µM*
COC(=O)CCS(=O)(=O)c1nc(-c2ccccc2)cc(C(F)(F)F)n1,2%,6%,?,-10%,?,18µM*
O=S(=O)(c1ccc2c(Cl)cccc2c1)N1CCN(c2nc(-c3cccs3)nc3ccccc23)CC1,-3%,·,8%,·,7%,3%
COc1cc(N)c(N)cc1OC,7%,·,·,·,·,12%
CCOc1ccc(N2C(=O)C(CC(=O)Nc3ccc(F)cc3)N(Cc3ccccn3)C2=S)cc1 (centres undefined),0%,4%,?,0%,-7%,10%
COc1ccc(N2CC(NC(=O)c3ccc4c(c3)OCO4)CC2=O)cc1 (centres undefined),16%[57.1 µM],5%,·,·,-6%,29%[57.1 µM]
Cc1ccc(S(=O)(=O)c2c(N)n(Cc3ccco3)c3nc4ccccc4nc23)cc1C,71%,-4%,?,24%,?,11µM*
O=C(c1ccc2c(=O)n(C3CCCC3)c(=S)[nH]c2c1)N1CCCCCC1,-8%[57.1 µM],9%,16µM*,-2%,-22%,18%[57.1 µM]
COc1ccc(N2C(=O)CC(Sc3nnc(-c4ccccc4F)n3C)C2=O)cc1 (centres undefined),0%,-7%,0%,-2%,1%,32µM*
O=C(Nc1nc(-c2ccc3c(c2)OCCO3)cs1)c1ccc(S(=O)(=O)N2CCCCC2)cc1,1%,2%,?,8%,-10%,36%
